Rows were chosen to be rich in hits. Some 1.5% of all compounds tested hit in one or more screens of this group.
NOD2 RIPK2 PPI: NOD2-RIPK2 binding disruptors in cells, primary screen, fluorescence, CHO cells, BLA complementation | inhibition, % at 4.98 µM | CCF4 ratio | 0.38% of 360,000 active | AID 624267, 2012; in the data active = inhibition above about 21%
TLR4-MyD88 BLA: inhibitors of TLR4-MyD88 association in cells, primary screen, cell-based, HeLa CL3-4, BLA complementation, FRET ratio; inhibition, % at 8.4 µM; HeLa CL3-4 TLR4/MyD88 BLA complementation; AID 861, 2007; Toll-like receptor 4 (Homo sapiens) + Myeloid differentiation primary response protein …; 0.18% of 200,000 active; in the data active = inhibition above about 25%
Myeloid diff 2: induction of myeloid progenitor differentiation, primary screen, cell-based, flow cytometry, MLPCN library | 1% of 360,000 active | calls only at 10 µM | ER-HoxA9 myeloid progenitors, lysozyme-GFP differentiation;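 active = normalized GFP-positive differentiation at or above the plate's own cutoff, the solvent-only control mean plus 3 SD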;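 also: cells exposed to compound for four days before flow analysis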
TLR9-MyD88 inh: inhibitors of TLR9-MyD88 association in cells, primary screen, cell-based, CHO, BLA complementation, fluorescence; Toll-like receptor 9 (Homo sapiens) + Myeloid differentiation primary response protein …; CCF4 FRET ratio; inhibition, % at 4.98 µM; 0.21% of 340,000 active; AID 504734, 2011;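 active = inhibition above the mean over all tested compounds plus 3 SD, cut at about 21% in these data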
Myeloid diff CP1: inducers of myeloid progenitor differentiation, confirmation, cell-based, GFP/Mac1 flow cytometry, cherry pick 01 | shares compounds with Myeloid diff 2 | ER-HoxA9 myeloid progenitors, GFP/Mac1 double-positive flow | calls only | 2% of 2,300 active | AID 651706, 2012;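 active = share of green or green-and-red cells above 9 and 9% in run 1 or 4 and 3% in run 2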
GFP autofluor: compound fluorescence in myeloid differentiation counter-screen | ER-HoxA9 myeloid progenitors, no estrogen, GFP autofluorescence flow cytometry; vehicle wells 0%, positive control 100% | 7.4% of 2,300 active | fluorescence response, % (concentration not given with the values) | shares compounds with Myeloid diff 2 | AID 651707;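 active = over 5% cells positive for green fluorescent reporter, or over 2% positive for both it and APC stain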
A number is an active result; - = inactive; . = no result shown; + = active, no number.

SMILES | NOD2 RIPK2 PPI | TLR4-MyD88 BLA | Myeloid diff 2 | TLR9-MyD88 inh | Myeloid diff CP1 | GFP autofluor
C[C@@H]1CN([C@@H](C)CO)C(=O)c2cc(Br)cnc2O[C@H]1CN(C)Cc1cccc(C(=O)O)c1 | - | . | - | - | . | .
COC(=O)c1cc(-c2c(-c3cc(OC)c(OC)c(OC)c3)noc2C)cc([N+](=O)[O-])c1 | - | . | - | - | - | -
CCC(=O)Nc1cccc(C(=O)/C=C/c2ccccc2)c1 | - | - | - | - | - | -
CCCCCN(C(=O)NC(=O)Nn1cnnc1)S(C)(=O)=O | - | - | + | - | - | -
Cc1nc(-n2[nH]c3c(c2=O)CCCC3)[nH]c(=O)c1Cc1ccccc1 | - | - | - | - | - | -
O=C(C[C@@H]1C=C[C@H](NC(=O)Cc2ccccn2)[C@@H](CO)O1)NCCc1ccccc1 | - | . | - | . | . | .
C=CCNC(=O)c1ccccc1NC(=O)c1ccccc1 | - | - | - | - | - | -
CC(C)Nc1nc(NCCOc2ccccc2)c2sccc2n1 | - | . | - | . | . | .
CCN1CCc2c(sc(NC(=O)c3ccc(S(=O)(=O)N(C)CC4CCCO4)cc3)c2C(N)=O)C1 (stereo not given) | - | . | - | - | . | .
CCC(=O)Nc1cccc(C(=O)/C=C/c2cccs2)c1 | - | - | - | - | . | .
CC(C)(O)C#Cc1ccc(N2C(c3ccsc3)=Cc3ccc(F)cc3C2c2c[nH]c3ccccc23)cc1 (stereo not given) | - | . | - | . | . | .
CCNC(=O)C1(C)CCCN(Cc2noc(-c3c(C)noc3C)n2)C1 (stereo not given) | - | . | - | . | . | .
CN(C)CCCNc1nc(-c2ccccc2)c2c(c1C#N)CC(C)(C)OC2 | - | . | - | - | . | .
CN(C)c1ccc(/C=[N+](\[O-])C(C)(C)/C=N/O)cc1 | - | - | - | - | . | .
COc1ccc(CCNS(=O)(=O)c2cccc(C)c2)cc1OC | - | - | - | - | . | .
CC(=O)N1CCc2cc(S(=O)(=O)NCCC(=O)Nc3ccc4c(c3)OCCO4)ccc21 | - | - | - | - | - | -
N#Cc1cccc(C2CC(OCCF)=CC(=O)O2)c1 (stereo not given) | - | . | - | . | . | .
O=C(O)c1ccc(N2C(=O)CC(SC(=Nc3ccccc3)Nc3ccccc3)C2=O)cc1 (stereo not given) | - | - | - | - | . | .
CC(C)c1cccc(-c2csc(C(C)(O)c3cccc(F)c3)n2)c1 (stereo not given) | - | . | - | . | . | .
O=S(=O)(c1ccc(=S)[nH]c1)N1CCCC1 | - | . | + | - | - | 62
Cc1cc(N2CCCC2)ccc1/C=C1\NC(=S)N(C)C1=O | - | - | - | - | - | 51
Cc1cc(/C=C2\SC(=S)NC2=O)c(C)[nH]1 | - | - | - | - | - | 7.3
CCOc1ccc(NC(=O)/C=C/c2ccc(OC)cc2)c([N+](=O)[O-])c1 | - | - | - | - | - | -
O=C(O)c1ccc(O)c(O)c1 | - | . | - | - | . | .
O=S(=O)(NCC1COc2ccccc2O1)c1ccc2ccccc2c1 (stereo not given) | - | - | - | - | . | .
SMILES | NOD2 RIPK2 PPI | TLR4-MyD88 BLA | Myeloid diff 2 | TLR9-MyD88 inh | Myeloid diff CP1 | GFP autofluor
CCOC(=O)Cc1csc(NS(C)(=O)=O)n1 | - | - | - | - | - | -
CCn1c(=O)c(=O)n(CC)c2cc(S(=O)(=O)Nc3cccc(OC)c3)ccc21 | - | - | + | - | - | -
COc1ccc(NC(=O)c2cccnc2)c(OC)c1 | - | - | + | - | - | -
Cc1ccc(S(=O)(=O)N2c3ccccc3OC(C(=O)OC(C)(C)C)(C(=O)OC(C)(C)C)C2CC(=O)c2ccccc2)cc1 (stereo not given) | - | . | - | . | . | .
CC(=O)N1c2ccc(S(=O)(=O)N(C)c3cc(C)ccc3C)cc2CC1C (stereo not given) | - | . | - | - | . | .
CCOc1ccc(NC(=O)c2cccc3ccccc23)cc1 | - | . | + | - | - | -
Cc1cccc(NC(=S)N(C)C2CCCCC2)c1 | - | - | - | - | - | -
Cc1nc2ccccc2n1-c1ccccc1 | - | - | - | - | . | .
COc1ccc(C(=O)Nn2cnc3scc(-c4cccs4)c3c2=O)c(O)c1 | - | - | - | - | - | -
Cc1ccc(C)c(OCc2nnc(N)s2)c1 | - | - | - | - | - | -
Cc1ccccc1CN(c1ccc(C(=O)Nc2ccccc2C(=O)NCc2ccco2)cc1)S(C)(=O)=O | - | - | - | - | - | -
COc1cc(COCC(O)CN2CCN(CCN3C(=O)c4cccc5cccc(c45)C3=O)CC2)cc(OC)c1OC (stereo not given) | - | - | + | - | - | -
COC(=O)Nc1ccc([N+](=O)[O-])cc1OC | - | - | - | - | . | .
O=C(CCl)c1ccc2c(c1)CCN2C(=O)C1CC1 | . | - | . | . | . | .
COc1ccc(C(=O)Nc2ncc3c(n2)CC(C)CC3=O)cc1 (stereo not given) | - | - | - | - | . | .
O=C(NC(c1ccc(-c2ccccc2)cc1)c1cnccn1)C1CCN(Cc2ccc3c(c2)OCO3)CC1 (stereo not given) | - | . | - | . | . | .
CC1CC(C)CN(c2ncc3c(n2)CC(c2ccc(Cl)cc2)CC3=O)C1 (stereo not given) | - | - | - | - | - | -
CCOC(=O)[C@]12CCC=C1N(Cc1cccc3ccccc13)C(=O)[C@H](CC(=O)NCC1CCCCC1)C2 | - | . | - | . | . | .
O=C(NCc1ccc(F)cc1)N1[C@H]2CC[C@@H]1C=C(c1ccc(F)cc1OCc1ccccc1)C2 | - | . | - | - | . | .
CCCOc1ccc(/C=c2\sc3nc(-c4ccco4)nn3c2=O)cc1OCC | - | - | - | - | . | .
O=c1[nH]c(SCc2nc3c(cnn3-c3ccccc3)c(=O)[nH]2)nc2ccccc12 | - | - | + | - | - | -
O=[N+]([O-])c1ccc2[nH]c(O)c(N=Nc3ccc(F)cc3)c2c1 | - | . | + | - | - | 9.8
N#C/C(=C\c1cc(Cl)ccc1O)C(=O)NC1CCCCC1 | - | - | - | - | . | .
Cc1ccc(C(=O)NCCN2CCC(n3c(=O)[nH]c4ccccc43)CC2)cc1C | - | . | - | . | . | .
Cc1cccc(NC(=S)NCC23C=CC(O2)C2C(=O)N(c4ccc(Cl)cc4)C(=O)C23)c1 (stereo not given) | - | - | + | - | - | -
COC(=O)c1ccc(/C=C2\SC(=S)N(CCCC(=O)N3CCOCC3)C2=O)cc1 | - | . | - | - | . | .
CCOC(=O)[C@]12CCCC=C1N(Cc1cccc3ccccc13)C(=O)[C@H](CC(=O)NCCCCc1ccccc1)C2 | - | . | - | . | . | .
COC(=O)c1cc(C(=O)c2cc(Cl)ccc2O)coc1=N | - | - | - | - | . | .
C[C@@]12C(=O)N(c3cccc(Cl)c3)C(=O)N1[C@H](c1ccc(Cl)cc1)[C@@H]1C(=O)N(C3CCCCC3)C(=O)[C@@H]12 | - | . | + | - | - | -

Screens (PubChem BioAssay)
